# Assay results as given in ChEMBL document CHEMBL4888484, “Replenishing the malaria drug discovery pipeline: Screening and hit evaluation of the MMV Hit Generation Library 1 (HGL1) against asexual blood stage Plasmodium falciparum ,using a nano luciferase reporter read-out” (2022).
# Screen size: about 4,800 compounds; about 410 (8.5%) showed an effect of 50% or more. Many of the other results were omitted from the sample, so strong results are more common in it than they were.
# Tested on: Plasmodium falciparum
# Test: Confirmatory screen in NF54 pLDH assay, in single point, at 2uM, 72h
# Format: functional, Erythrocyte
# Conditions: timepoint 72 hour
row,Compound,% Inhibition [%]
1,CCn1nc(-n2cnnc2)c(NS(=O)(=O)c2cccc(Cl)c2)c1C,3
2,CN1CCC(N2CCN(Cc3ccc4cc(O)ccc4c3)CC2)CC1,92
3,N#Cc1nccnc1NCCCCN1C(=O)c2ccccc2C1=O,-14
4,O=C1c2ccccc2C(c2ccc(NC(=O)c3cccc4ccccc34)cc2)(c2ccc(NC(=O)c3cccc4ccccc34)cc2)c2ccccc21,42
5,CCn1c(-c2cc(NC(=O)c3ccc4c(c3)OCO4)[nH]n2)cc2ccc(OC)cc21,4
6,CC1CN(CC(=O)NCCC#N)C(C)CO1 (centres undefined),1
7,Cn1cc(C(=O)NCC2CCN(S(=O)(=O)c3cccs3)CC2)cn1,2
8,O=C(NC[C@H]1CCS(=O)(=O)C1)c1ccc2[nH]c3c(c2c1)CCCC3,-6
9,Cc1cc(-c2ccccc2)cc(-c2ccccc2)c1-c1cc(-c2ccccc2)cc(-c2ccccc2)n1,-3
10,FC(F)Oc1ccc(-c2c[n+](-c3cccc(C(F)(F)F)c3)c3n2CCCCC3)cc1,42
11,CC[C@](C)(NCC#Cc1ccc(C(F)(F)F)cc1)C(N)=O,5
12,Cc1nc([C@@H](NC(=O)c2cc(Cl)cn2C)c2cnn(C)c2)no1,-10
13,O=C1c2ccccc2C(=O)N1Cc1cnn(CC(F)F)c1,12
14,COc1ccccc1Cc1nnc2n1CCCC2,8
15,Cc1ccccc1C(=O)NCc1nn(C2CCCC2)c2c1COCC2,6
16,CCn1cc(C(=O)Nc2ccc(C(=O)N3CCCCC3)cc2)cn1,5
17,Cc1ccc(CN2CCS(=O)(=O)CC2)o1,-13
18,Cc1cc(C(=O)N[C@H]2CCS(=O)(=O)C2)nc(N(C)C)n1,2
19,Cc1cccc(C(=O)Nc2c(C#N)c(-c3ccccc3)c(-c3ccccc3)n2Cc2ccccc2)c1,13
20,CCN(CC)CC(O)COc1c(Br)cc(C(C)(C)c2cc(Br)c(OCC(O)CN(CC)CC)c(Br)c2)cc1Br (centres undefined),99
21,CCC(=O)O[C@@]1(c2ccc(C3CC3)cc2)CCCN(Cc2ccccc2)C1,-1
22,Cc1cc(C)c(NC(=O)OCc2cccc3cccnc23)c(C)c1,80
23,CC(C)c1cc(CN(Cc2cc(C(C)C)c(O)c(C(C)C)c2)C2CCCCC2)cc(C(C)C)c1O,98
24,CCn1c(=O)c(N2CCN(C(=O)Nc3ccc(OC)cc3OC)CC2)nc2cccnc21,-17
25,CCc1cc(O)nc(CN2CCCC2C(O)C(F)(F)F)n1 (centres undefined),-4

row,Compound,% Inhibition [%]
1,C=CCN(CC=C)S(=O)(=O)c1ccc(S(=O)(=O)NC)cc1,-10
2,COc1ccccc1N1CCN(Cc2nc3ccccc3c(=O)n2-c2ccc(F)cc2)CC1,12
3,Oc1cccc(CN2CCC3(CC2)C[C@H](c2ccccc2)CN(C2CC2)C3)c1,29
4,Cc1nnc2ccc(S(=O)(=O)N(Cc3ccc(F)cc3)c3cccc(Cl)c3)cn12,14
5,Cc1cc(C)cc(-n2c(=O)c3sccc3n(CC(=O)NCc3ccccc3Cl)c2=O)c1,-17
6,COc1ccc(NC(=O)C2=NN(CC(=O)Nc3cccc(OC)c3)C(=O)CC2)cc1,-4
7,COc1cc(CNC2CCCCC2)cc(Br)c1OCc1ccccc1Cl,8
8,COc1ccc([C@@H]2c3[nH]c4ccc(OC)cc4c3CCN2C(=O)NCc2ccc(F)cc2)cc1,4
9,Cc1c(N2CCC(C(=O)NC[C@H]3CCCO3)CC2)c(=O)n(CC(C)C)c(=O)n1-c1ccccc1,4
10,COc1nc(-c2cccc(C(=O)NCC3CCOCC3)c2)ncc1F,80
11,Cc1ccc(S(=O)(=O)Cc2nc3cc(C)c(C)cc3[nH]c2=O)cc1,2
12,CCOc1ccc(C2C(C(=O)O)CCC(=O)N2C2CCCCC2)cc1 (centres undefined),10
13,CCc1cc(C(=O)N2CCCCCC2)c2c(C3CC3)nn(-c3ccc(F)cc3)c2n1,5
14,Cc1ccc(Oc2cc(C#N)c(C#N)cc2N2CCOCC2)cc1C,-9
15,C[C@@H](C(=O)NCCN1CCCCC1)N1C(=O)COc2ccc(C(=O)COc3ccccc3Cl)cc21,-20
16,COc1ccc(NC(=O)c2cc(C3CC3)nc3onc(C4CC4)c23)cc1Cl,-4
17,CN(C)c1nc(CN2CCC[C@H](c3n[nH]c(-c4ccccc4)n3)C2)ns1,2
18,COc1ccc(F)cc1S(=O)(=O)N1CCc2noc(N)c2C1,63
19,C[C@H](Oc1ccc(F)cc1)C(=O)N1CCC(c2nc3cc(Cl)ccc3s2)CC1,-1
20,COc1cccc(NC(=O)c2ccc3c(c2)N(C)[C@@H]2CCCCCN2C3=O)c1,9
21,CC(=O)c1cccc(NC(=O)[C@@]23CCC(=O)N2c2ccccc2C(=O)N3C)c1,88
22,CC(C)N(CC(=O)Nc1nccs1)Cc1ccccn1,59
23,CCc1ccc(-c2cc3n(n2)C[C@@](C)(C(=O)NC2CCCCC2)N(c2cc(C)cc(C)c2)C3=O)cc1,58
24,Clc1ccc(Cn2cc(CNCCCn3ccnc3)c3ccccc32)c(Cl)c1,100
